Compounds with a hit are over-represented: about 4.7% of the library has one in this group of screens.
Efflux pump mplx: blocks antifungal efflux pumps in multiplex yeast assay; AID 485275; S. cerevisiae Candida pump triplex, Nile Red efflux; inhibition, % at 10 µM; actives 0.44% (n = 330,000);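 active = plate passing quality check with inhibition over a set limit, or well fluorescence over plate mean plus 4 SD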;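 note: Nile Red retained in pooled yeast measured as flow cytometry median fluorescence; 0% = buffer negative control and 100% = Enniatin B positive control; higher means more Nile Red kept so more efflux inhibition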
SUMO HTRF inh: SUMOylation inhibition | inhibition, % at 35 µM | HTRF SUMOylation assay, SAE1/SAE2 + UBC9, in vitro | P63279 | actives 0.36% (n = 290,000); in the data active = inhibition above about 50%, passing the limit was not always enough
PABP FP inh: PABP-poly(A) binding inhibition | PABP-poly(A) RNA binding, fluorescence polarization | inhibition, % at 35 µM | actives 1% (n = 290,000) | P11940;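 note: calls also rest on retests at 20 µM and on dose response follow-up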
Target sequence (P11940 whole entry, looked up): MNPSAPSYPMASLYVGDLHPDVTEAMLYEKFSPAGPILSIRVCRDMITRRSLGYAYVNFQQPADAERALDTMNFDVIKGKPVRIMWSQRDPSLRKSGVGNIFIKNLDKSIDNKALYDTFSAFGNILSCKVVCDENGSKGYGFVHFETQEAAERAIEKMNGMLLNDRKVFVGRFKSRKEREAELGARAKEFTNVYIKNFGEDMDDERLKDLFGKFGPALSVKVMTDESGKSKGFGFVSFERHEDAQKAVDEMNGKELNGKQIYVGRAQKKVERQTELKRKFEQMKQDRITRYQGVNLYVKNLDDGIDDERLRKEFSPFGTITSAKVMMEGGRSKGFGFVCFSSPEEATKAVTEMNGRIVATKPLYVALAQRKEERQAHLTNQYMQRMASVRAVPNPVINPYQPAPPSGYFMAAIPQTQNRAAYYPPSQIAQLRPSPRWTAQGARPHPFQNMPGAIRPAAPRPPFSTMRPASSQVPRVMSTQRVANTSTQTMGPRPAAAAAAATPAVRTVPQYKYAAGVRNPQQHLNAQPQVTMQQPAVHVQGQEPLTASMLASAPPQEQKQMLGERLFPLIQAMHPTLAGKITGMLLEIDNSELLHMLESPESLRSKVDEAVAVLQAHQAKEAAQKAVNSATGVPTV
ALR inh: inhibitors of human sulfhydryl oxidase ALR | inhibition, % (concentration not given with the values) | actives 3.8% (n = 290,000) | AID 485317 | purified ALR, DTT oxidation, H2O2 HRP-luminol luminescence | P55789;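 active = mean replicate inhibition above about 79%, with every replicate also reaching it, limit read from the data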
PABP1 MLLE inh: inhibitors of microRNA-mediated deadenylation, human PABP1 MLLE binding. GST-MLLE / FITC-PAM2 fluorescence polarization. inhibition, % at 20 µM. actives 0.36% (n = 360,000). AID 588489; in the data active = inhibition above about 35%, passing the limit was not always enough;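 note: plate controls were DMSO wells with GST-MLLE for no effect and wells lacking GST-MLLE protein for full effect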
eIF4H inh: inhibitors of RNA binding by human eIF4H. Q15056. eIF4H fluorescence polarization binding assay. inhibition, % at 35 µM. actives 0.94% (n = 290,000). AID 2012;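 note: calls also rest on retests at 20 µM and on dose response follow-up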
Starred values were filed as active, the others as inactive; · = no result shown. Unless noted, the rule behind the calls is not given here.

SMILES | Efflux pump mplx | SUMO HTRF inh | PABP FP inh | ALR inh | PABP1 MLLE inh | eIF4H inh
CCN1CCc2nc(SCC(=O)Nc3ccc(OC)cc3)c(C#N)cc2C1 | 0 | 16 | 60 | 99* | 10 | 45
COc1ccc(-c2ccc(/C=C(\NC(=O)c3ccccc3)C(=O)N3CCOCC3)o2)cc1 | 0 | 18 | 4 | 98* | -13 | -18
CCC1(CC)NC(=O)N(CC(=O)Nc2sc3c(c2C(N)=O)CCC3)C1=O | 0 | 43 | 71* | 17 | -25 | 79*
c1ccc(CN2CCN(c3ncnc4c3[nH]c3ccccc34)CC2)cc1 | 0 | -6 | 2 | 95* | 2 | 5
CCN(CC)S(=O)(=O)c1cccc(NC(=O)COC(=O)c2[nH]c(C)c(C(C)=O)c2C)c1 | · | · | · | · | -7 | ·
Cc1cc(C)cc(Oc2coc3c(CN(C)C)c(O)ccc3c2=O)c1 | 0 | 51* | -2 | -2 | -9 | -6
N#Cc1cccc(-c2csc(C(O)c3ccco3)n2)c1 (configuration not stated) | · | · | · | · | -6 | ·
O=C(CN1CCOCC1)NNc1c2ccccc2nc2ccccc12 | 0 | 1 | -2 | 98* | -4 | -16
O=C(Nc1ccc(NC(=O)c2cccs2)c(Cl)c1)c1cccs1 | 0 | 15 | -2 | · | 15 | -7
Nc1cccc2cnccc12 | 0 | 88 | 52 | 45 | 1 | 88*
O=C(CSc1ccc(-c2ccc3c(c2)OCO3)nn1)Nc1nccs1 | 0 | 14 | -14 | -10 | 5 | -8
CN(C(=O)CSc1nc(O)cc(=O)n1-c1ccccc1F)c1ccccc1 | 0 | 3 | -6 | -1 | 4 | -7
C[C@@H]1CN([C@@H](C)CO)C(=O)CCCn2nncc2CO[C@@H]1CN(C)C(=O)c1ccc(N2CCN(C)CC2)cc1 | · | · | · | · | 4 | ·
NC(=O)C(C1=CCCCC1)c1ccccc1 (configuration not stated) | · | · | · | · | -6 | ·
Cc1cccc(OCC(=O)Nc2nonc2NC(=O)COc2cccc(C)c2)c1 | 0 | · | · | -15 | 9 | ·
NC(=S)NNc1ccnc2cc(Cl)ccc12 | 0 | -4 | 8 | 103* | 17 | 2
Cc1nc(N/N=C/c2ccc(O)cc2O)cc(N2CCOCC2)n1 | 0 | -25 | -16 | 95* | 1 | 12
Nc1ccc2c(c1)N1CCN=C1S2 | 0 | 12 | 2 | 88* | 12 | 7
O=C(/C=C/c1ccco1)c1cccnc1 | 0 | 20 | 27* | -14 | 2 | 56*
O=C(NC(O)C(=O)c1ccccc1)c1cccs1 (configuration not stated) | 0 | 5 | 7 | 91* | -11 | 3
Cc1nnc(SCC(=O)NCc2ccco2)[nH]c1=O | 0 | 4 | 34* | -2 | 13 | 57*
O=C(/C=C/c1cccs1)N1CCN(c2ccc(O)cc2)CC1 | 0 | 16 | 49 | 99* | -11 | -1
Cc1cccc(-c2nc(CS(=O)CC(=O)N3CCc4ccccc4C3)c(C)o2)c1 (configuration not stated) | 0 | 0 | 14 | · | 30 | 12
Cc1nnc(SCC(=O)NCCC2=CCCCC2)[nH]c1=O | 0 | · | · | -1 | 15 | ·
Cc1ccc2nc(-c3ccccc3N)[nH]c2c1 | 1 | 34 | 0 | 52 | -9 | 5
SMILES | Efflux pump mplx | SUMO HTRF inh | PABP FP inh | ALR inh | PABP1 MLLE inh | eIF4H inh
Cc1noc(C)c1CSCC(=O)OCC(=O)Nc1ccc(OC(F)(F)F)cc1 | · | · | · | · | 4 | ·
Oc1ccccc1-c1cc(-c2ccccc2Cl)[nH]n1 | 0 | -14 | 10 | 89* | -2 | 4
CCc1nc2oc3cc(OC)ccc3c(=O)c2c(=O)n1Cc1ccco1 | 0 | 16 | 71* | · | -67 | 52*
CC(C)c1ccc(NC2CCCN(C(=O)c3cccnc3)C2)cc1 (configuration not stated) | 0 | 8 | 1 | 69 | -12 | 2
CN(C)/N=C/C=C1\CCC/C(=C/c2cccs2)C1=O | 0 | 14 | 1 | 12 | -78 | 23
NC(=O)c1ccc(-c2ccc(Br)cc2)o1 | 0 | 13 | -5 | 98* | 11 | 2
Cn1c(=O)c2[nH]c(Cc3cccc4ccccc34)nc2n(C)c1=O | · | · | · | · | 7 | ·
O=C1CSC(c2ccc(F)c(F)c2)N1c1ccccc1F (configuration not stated) | 0 | -12 | 10 | 98* | 14 | 2
O=C(CSc1nc(=O)n(CCCN2CCOCC2)c2c1CCCC2)Nc1ccc(F)c(F)c1 | 0 | · | · | 10 | 12 | ·
CCCCNC(=O)Oc1c(Br)cc2sc(=O)oc2c1Br | 0 | 92 | 103* | 54 | · | 96*
C=C(C)C(=O)Nc1cccc(C2=NOC3(C2)C[C@H](C(N)=O)N(C(=O)COc2ccc(Cl)cc2)C3)c1 (some centres not stated) | 0 | -4 | 50* | · | -6 | 86*
CCN(CC)CCn1c(SCC(=O)Nc2ccc(F)cc2)nc2c(sc3ccccc32)c1=O | 0 | 18 | -1 | 99* | · | -7
Cc1cc(NS(=O)(=O)c2ccc(Nc3nc(-c4sc(N)nc4C)cs3)cc2)no1 | 0 | 22 | 43 | 99* | -37 | 26
O=C(CN1CCN(c2ccc(F)cc2)CC1)NC(=O)NCc1ccco1 | 0 | 18 | -1 | 20 | 3 | 56
COc1ccc(CNC(=O)COC(=O)CCn2c(C)csc2=O)cc1OC | 0 | · | · | -4 | 17 | ·
Cc1nc(NCCc2ccc(O)cc2)c2nnn(Cc3ccccc3)c2n1 | 0 | -9 | 12 | 2 | 2 | 0
CCOC(=O)C1(C(F)(F)F)N=C(c2ccccc2F)OC(N(C)C)=N1 (configuration not stated) | 0 | 9 | -7 | 0 | 5 | -3
O=C(c1ccco1)N1CCN(c2ccc(F)cc2)CC1 | 0 | 1 | 2 | 38 | -12 | 3
CN(C1CCCCC1)S(=O)(=O)c1cn(C)c(=O)n(C)c1=O | 0 | · | · | 4 | -4 | ·
CCCN1CCCc2cc(CN(CCCN3CCOCC3)C(=O)Nc3ccc(OCC)cc3)ccc21 | 0 | -14 | -1 | 99* | 4 | 4
COc1ccc(CNc2ccc(C)c(C)c2)cc1 | 0 | -21 | -4 | 36 | -1 | -5
Cc1cn2c(=O)c(C(=O)NCc3ccc4c(c3)OCO4)cnc2s1 | 0 | · | · | 0 | 6 | ·
Cc1cc(C)n2nc(C(=O)OCC(=O)c3cc(C)n(C)c3C)nc2n1 | 0 | 8 | 44 | -11 | 8 | 62*
O=[N+]([O-])c1c(NCc2ccco2)ccc2nonc12 | 0 | 46 | 81* | -22 | 9 | 123*
O=c1nccc(SCc2ccc(Cl)cc2Cl)[nH]1 | 0 | 15 | 7 | 99* | 0 | 5
Cc1ccc(Oc2nc3ccccn3c(=O)c2/C=C(\C#N)C(=O)NC2CCS(=O)(=O)C2)c(C)c1 (configuration not stated) | 0 | 9 | 6 | 84* | 0 | 10

Assay outcomes: PubChem, several laboratories
